Our source for the growth values is the supplement of paper PMC9262897, “Low-cost anti-mycobacterial drug discovery using engineered E. coli” (Nature Communications, 2022).

Structures are written as SMILES. Structures can show the parent of a compound that is named as a salt. ± gives the standard deviation of the averaged measurements.

The subject of this assay is E. coli TESEC Alr+ wild-type control. Kind of assay: growth (OD600 after 10 h); higher = more growth (less inhibition). To be noted: compound 0.1 mM; raw OD600 reference: median of DMSO wells 0.49, cell-free background 0.052. The procedure: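 TESEC Mtb Alr E. coli (ΔaraC ΔtolC ΔentC Δalr ΔdadX, arabinose-inducible Mtb Alr) or the Alr+ wild-type control strain, grown in defined M9-fructose medium without D-alanine in 96-well plates with Prestwick library compounds at 0.1 mM and 1% DMSO. Low Alr induction is 0.1 µM arabinose and high induction is 10 mM arabinose.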
As for `COC(=O)C1=C(C)NC(C)=C(C(=O)OC(C)C)C1c1cccc2nonc12` (stereo not given) [Isradipine], the growth worked out at 0.379 ± 0.0051.

In the case of `Cc1ccc(C)c(OCCCC(C)(C)C(=O)O)c1` [Gemfibrozil], the growth worked out at 0.41 ± 0.018.

In turn, `CC1CS(=O)(=O)CCN1/N=C/c1ccc([N+](=O)[O-])o1` (stereo not given) [Nifurtimox] registered a growth of 0.354 ± 0.021.

Compound `CCCN[C@H]1CCc2nc(N)sc2C1` [Pramipexole dihydrochloride] came in with a growth of 0.64 ± 0.0092.

In turn, `Cc1cccc(C)c1OCC(C)N` (stereo not given) [Mexiletine hydrochloride] displayed a growth of 0.399 ± 0.005.

As for `Cc1ccc(NC(=O)c2ccc(CN3CCN(C)CC3)cc2)cc1Nc1nccc(-c2cccnc2)n1` [Imatinib], the growth came out at 0.455 ± 0.046.

For `N=C(N)NS(=O)(=O)c1ccc(N)cc1` [Sulfaguanidine], the growth came out at 0.431 ± 0.022.

In the case of `CN(CCOc1ccc(CC2SC(=O)NC2=O)cc1)c1ccccn1` (stereo not given) [Rosiglitazone Hydrochloride], the growth worked out at 0.327 ± 0.0092.

`CN1CCN(C2=Nc3cc(Cl)ccc3Nc3ccccc32)CC1` [Clozapine]: the growth was found to be 0.502 ± 0.044.

Regarding `CC1(C)O[C@@H]2C[C@H]3[C@@H]4C[C@H](F)C5=CC(=O)C=C[C@]5(C)[C@@]4(F)[C@@H](O)C[C@]3(C)[C@]2(C(=O)CO)O1` [Fluocinolone acetonide], the growth was 0.591 ± 0.015.

Compound `CN(C)[C@@H]1C(=O)C(C(N)=O)=C(O)[C@@]2(O)C(=O)C3=C(O)c4c(O)ccc(Cl)c4[C@@H](O)[C@H]3C[C@@H]12` [Demeclocycline hydrochloride] registered a growth of 0.05087 ± 0.00038.

With `CC(=O)NS(=O)(=O)c1ccc(N)cc1` [Sulfacetamide sodic hydrate], the growth is 0.486 ± 0.053.

For `OC(CCN1CCCCC1)(c1ccccc1)C1CCCCC1` (stereo not given) [Trihexyphenidyl-D,L Hydrochloride], the growth was determined as 0.452 ± 0.031.

For `CC=C(C)C(=O)OC1C(OC(C)=O)C2(CO)C(O)CC3(C)C(=CCC4C5(C)CCC(OC6OC(C(=O)O)C(OC7OC(CO)C(O)C(O)C7O)C(O)C6OC6OC(CO)C(O)C(O)C6O)C(C)(CO)C5CCC43C)C2CC1(C)C` (stereo not drawn) [Beta-Escin], the growth amounted to 0.438 ± 0.02.

Regarding `Nc1ccc(C(=O)NCC(=O)O)cc1` [Aminohippuric acid], the growth turned out to be 0.6256 ± 0.0055.

Take `CN(C/C=C/c1ccccc1)Cc1cccc2ccccc12` [Naftifine hydrochloride]: the growth is 0.374 ± 0.0058.

In turn, `CCN(CC)CCOc1ccc(C(=C(Cl)c2ccccc2)c2ccccc2)cc1` [Clomiphene citrate (Z,E)] returned a growth of 0.0537 ± 0.00085.

On to `Nc1nc(=O)c2nc(CNc3ccc(C(=O)N[C@@H](CCC(=O)O)C(=O)O)cc3)cnc2[nH]1` [Folic acid], for which the growth is 0.446 ± 0.02.

For `CCCc1nc(C)c2c(=O)nc(-c3cc(S(=O)(=O)N4CCN(CC)CC4)ccc3OCC)[nH]n12` [Vardenafil], the growth turned out to be 0.55 ± 0.11.

Take `Clc1ccc(C(Cn2ccnc2)OCc2c(Cl)cccc2Cl)c(Cl)c1` (stereo not given) [Isoconazole]: the growth was found to be 0.0722 ± 0.023.

`CC(CN(C)C)CN1c2ccccc2CCc2ccccc21` (stereo not given) [Trimipramine maleate salt]: the growth came out at 0.4285 ± 0.0016.

For `OCCN(CCO)c1nc(N2CCCCC2)c2nc(N(CCO)CCO)nc(N3CCCCC3)c2n1` [Dipyridamole], the growth is 0.0816 ± 0.027.

`CC(=O)CCCCn1c(=O)c2c(ncn2C)n(C)c1=O` [Pentoxifylline] registered a growth of 0.489 ± 0.096.

Regarding `NC[C@@H]1O[C@@H](O[C@H]2[C@H](O)[C@@H](O[C@H]3O[C@H](CO)[C@@H](O)[C@H](N)[C@H]3O)[C@H](N)C[C@@H]2N)[C@@H](O)[C@H](O)[C@H]1O` [Kanamycin A sulfate], the growth worked out at 0.495 ± 0.032.

The compound `COc1ccc(C(=O)NCc2cccnc2)cc1C(=O)NCc1cccnc1` [Picotamide monohydrate] had a growth of 0.453 ± 0.033.

Consider `CC[C@H](c1ccc(O)cc1)[C@@H](CC)c1ccc(O)cc1` [Hexestrol], for which the growth stood at 0.054 ± 0.0093.

Take `O=C(CCCN1CC=C(n2c(=O)[nH]c3ccccc32)CC1)c1ccc(F)cc1` [Droperidol]: the growth came out at 0.404 ± 0.025.

As for `CCOC(=O)C(C)(C)Oc1ccc(Cl)cc1` [Clofibrate], the growth amounted to 0.609 ± 0.065.

Consider `CCN(CC)CCOC(=O)C1(c2ccc([N+](=O)[O-])cc2)CCCC1` [Nitrocaramiphen hydrochloride], for which the growth amounted to 0.488 ± 0.054.

In turn, `Cn1cnc([N+](=O)[O-])c1Sc1ncnc2[nH]cnc12` [Azathioprine] yielded a growth of 0.27 ± 0.0092.

In the case of `Cc1ccccc1C(OCCN(C)C)c1ccccc1` (stereo not given) [Orphenadrine hydrochloride], the growth amounted to 0.463 ± 0.043.

`CC(=O)N(O)CCCCCNC(=O)CCC(=O)N(O)CCCCCNC(=O)CCC(=O)N(O)CCCCCN` [Deferoxamine mesylate]: the growth stood at 0.1754 ± 0.0017.

`Clc1ccc(Nc2nnc(Cc3ccncc3)c3ccccc23)cc1` [Vatalanib] came in with a growth of 0.514 ± 0.0082.

`CCOC(=O)/C=C(C)/C=C/C=C(C)/C=C/c1c(C)cc(OC)c(C)c1C` [Etretinate]: the growth came to 0.544 ± 0.058.

`CC(CN1c2ccccc2Sc2ccccc21)N(C)C` (stereo not given) [Promethazine hydrochloride] displayed a growth of 0.456 ± 0.026.

Regarding `CN(C)CCCN1c2ccccc2Sc2ccc(C(F)(F)F)cc21` [Triflupromazine hydrochloride], the growth was 0.049 ± 0.00076.

The compound `CN[C@H](CC(C)C)C(=O)N[C@H]1C(=O)N[C@@H](CC(N)=O)C(=O)N[C@H]2C(=O)N[C@H]3C(=O)N[C@H](C(=O)N[C@H](C(=O)O)c4cc(O)cc(O)c4-c4cc3ccc4O)[C@H](O)c3ccc(c(Cl)c3)Oc3cc2cc(c3O[C@@H]2O[C@H](CO)[C@@H](O)[C@H](O)[C@H]2O[C@H]2C[C@](C)(N)[C@H](O)[C@H](C)O2)Oc2ccc(cc2Cl)[C@H]1O` [Vancomycin hydrochloride] displayed a growth of 0.0581 ± 0.0048.

In turn, `CCOC(=O)c1ccc(OC(=O)CCCCCNC(=N)N)cc1` [Gabexate mesilate] showed a growth of 0.495 ± 0.029.

With `O=C(CCCCCCC(=O)Nc1ccccc1)NO` [Vorinostat], the growth amounted to 0.495 ± 0.099.

Take `CCCC1O[C@@H]2C[C@H]3[C@@H]4CCC5=CC(=O)C=C[C@]5(C)[C@H]4[C@@H](O)C[C@]3(C)[C@]2(C(=O)CO)O1` (stereo not given in full) [Budesonide]: the growth was determined as 0.449 ± 0.02.
